Active and inactive are the calls of the source. Unless noted, the call rests on the fitted dose curve; in most records, active means well fitted curve in the direction sought with a large enough effect in the repeat runs; inconclusive means weak or mixed curves; inactive means no such curve, though single readings can be large; an effect the other way counts as inactive or inconclusive.
What was measured:
[1] = qHTS assay to test for compound auto fluorescence at 535 nm (green) in HEK293 cells (AID 720680)
[2] = qHTS assay to test for compound auto fluorescence at 460 nm (blue) in HEK293 cell free culture (AID 720681)
How it was run: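 Blue fluorescence (Ex 405/Em 460 nm, triamterene-equivalent) was read immediately after pin transfer of compound or DMSO into medium (DMEM, 10% FBS) without cells.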

[3] = qHTS assay to test for compound auto fluorescence at 590 nm (red) in HEK293 cell free culture (AID 720683)
How it was run: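 Red-channel autofluorescence of compounds in culture medium (DMEM, 10% FBS), no cells, measured at 540/590 nm. Rose Bengal sodium is the reference fluorophore for equivalence.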

[4] = qHTS assay to test for compound auto fluorescence at 590 nm (red) in HepG2 cell free culture (AID 720684)
How it was run: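 No cells present: MEM + 10% FBS only. Compound pinned in, red label read (540/590 nm). Activity = fluorescence equivalent to Rose Bengal sodium.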

[5] = qHTS assay to test for compound auto fluorescence at 460 nm (blue) in HepG2 cell free culture (AID 720685)
How it was run: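 Cell-free plates of MEM plus 10% FBS received 23 nL compound or DMSO vehicle; blue-channel (405/460 nm) intensity scored against triamterene as reference fluorophore.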

[6] = qHTS assay to test for compound auto fluorescence at 535 nm (green) in HepG2 cell free culture (AID 720686)
[7] = qHTS assay to test for compound auto fluorescence at 460 nm (blue) in HepG2 cells (AID 720687)
How it was run: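 Blue-channel autofluorescence (Ex/Em 405/460 nm, triamterene-equivalent) was measured after 1 hr compound exposure at 37 C, 5% CO2. Cells were HepG2, plated overnight at 37 C in MEM plus 10% FBS.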

[8] = target: Glucocorticoid receptor (Homo sapiens) (UniProt P04150); experiment: qHTS assay to identify small molecule agonists of the glucocorticoid receptor (GR) signaling pathway (AID 720691; active means well fitted activation curve with a large enough effect in the signal ratio in the repeat runs, not every such curve was filed as active; inconclusive means weak or mixed curves, or effect the other way; inactive means no such curve, though single readings can be large or run the other way; the % refers to the signal ratio; further: potency means the concentration at half of the fitted maximal effect)
Sequence of Glucocorticoid receptor (Homo sapiens) (P04150 whole entry, looked up): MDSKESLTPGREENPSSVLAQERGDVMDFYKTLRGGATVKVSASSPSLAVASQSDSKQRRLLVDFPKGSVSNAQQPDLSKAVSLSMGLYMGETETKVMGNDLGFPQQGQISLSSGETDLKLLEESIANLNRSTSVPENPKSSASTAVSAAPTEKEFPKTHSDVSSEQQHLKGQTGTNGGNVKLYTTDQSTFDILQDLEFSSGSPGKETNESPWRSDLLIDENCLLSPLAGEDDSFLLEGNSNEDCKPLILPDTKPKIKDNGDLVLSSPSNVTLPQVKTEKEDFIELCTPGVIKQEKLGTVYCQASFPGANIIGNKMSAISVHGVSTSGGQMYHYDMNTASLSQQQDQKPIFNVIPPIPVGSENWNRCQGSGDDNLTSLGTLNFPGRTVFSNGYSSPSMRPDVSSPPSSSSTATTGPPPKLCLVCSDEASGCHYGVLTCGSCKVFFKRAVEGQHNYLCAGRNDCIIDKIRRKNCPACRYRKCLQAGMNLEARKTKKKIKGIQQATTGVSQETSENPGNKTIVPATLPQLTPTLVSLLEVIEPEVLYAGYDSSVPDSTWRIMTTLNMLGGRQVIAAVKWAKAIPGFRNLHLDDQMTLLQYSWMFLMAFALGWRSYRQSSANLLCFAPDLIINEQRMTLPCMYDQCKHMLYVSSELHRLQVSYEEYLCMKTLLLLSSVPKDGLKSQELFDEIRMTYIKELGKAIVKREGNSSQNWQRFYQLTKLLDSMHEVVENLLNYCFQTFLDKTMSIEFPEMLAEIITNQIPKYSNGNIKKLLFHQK
How it was run: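 A HeLa cervical cancer line expressing GR and a glucocorticoid response element-driven beta-lactamase gene is treated with compounds for 18 h; LiveBLAzer B/G FRET substrate is then applied and fluorescence read.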

[9] = target: Glucocorticoid receptor (Homo sapiens) (UniProt P04150); experiment: qHTS assay to identify small molecule antagonists of the glucocorticoid receptor (GR) signaling pathway (AID 720692; active means well fitted inhibition curve with a large enough effect in the signal ratio in the repeat runs, not every such curve was filed as active; inconclusive means weak or mixed curves, or effect the other way; inactive means no such curve, though single readings can be large or run the other way; the % refers to the signal ratio)
How it was run: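 GRE-bla HeLa line, dex-stimulated (5 nM final). Compound exposure 18 h, 37 C. Beta-lactamase FRET read after 2 h RT substrate.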

[10] = qHTS assay to identify small molecule antagonists of the glucocorticoid receptor (GR) signaling pathway - cell viability counter screen (AID 720693); further: nearly all actives have a fitted effect of over 55% in size
[11] = qHTS assay for identifying genotoxic compounds that show differential cytotoxicity against isogenic chicken DT40 cell lines with known DNA damage response pathways - wild type cell line (AID 743012); further: nearly all actives have a fitted effect of over 60% in size; further: potency means the concentration at half of the fitted maximal effect
How it was run: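 300 wt DT40 cells/well; cpd (DMSO) pintool-transferred after ~0.5 h at 37 C/5% CO2; 40 h incubation; CellTiter-Glo added, 30 min RT; luminescence read.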

[12] = qHTS assay for identifying genotoxic compounds that show differential cytotoxicity against isogenic chicken DT40 cell lines with known DNA damage response pathways - Rev3 mutant cell line (AID 743014); further: nearly all actives have a fitted effect of over 55% in size; further: potency means the concentration at half of the fitted maximal effect
[13] = qHTS assay to identify small molecule antagonists of the androgen receptor (AR) signaling pathway - cell viability counter screen (AID 743033; further: nearly all actives have a fitted effect of over 45% in size)
[14] = qHTS assay to identify small molecule antagonists of the androgen receptor (AR) signaling pathway using the MDA cell line - cell viability counter screen (AID 743041; further: nearly all actives have a fitted effect of over 45% in size)
How it was run: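 Using the breast carcinoma line MDA-kb2 AR-luc, test chemicals were co-incubated with R1881 for 16 h; CellTiter-Fluor reagent, added at 15.5 h, provided a fluorescence measure of live cells.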

[15] = qHTS assay to identify small molecule antagonists of the thyroid receptor (TR) signaling pathway - cell viability counter screen (AID 743064); further: nearly all actives have a fitted effect of over 50% in size
How it was run: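 Compounds were tested on GH3.TRE-Luc cells in the presence of T3 at 1 nM final. Following 23.5 h at 37 °C, cell viability was quantified by CellTiter-Fluor.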

[16] = target: Androgen receptor (Homo sapiens) (UniProt P10275); experiment: qHTS assay to identify small molecule antagonists of the androgen receptor (AR) signaling pathway (AID 743035; active means well fitted inhibition curve with a large enough effect in the signal ratio in the repeat runs, not every such curve was filed as active; inconclusive means weak or mixed curves, or effect the other way; inactive means no such curve, though single readings can be large or run the other way; the % refers to the signal ratio)
Sequence of Androgen receptor (Homo sapiens) (P10275 whole entry, looked up): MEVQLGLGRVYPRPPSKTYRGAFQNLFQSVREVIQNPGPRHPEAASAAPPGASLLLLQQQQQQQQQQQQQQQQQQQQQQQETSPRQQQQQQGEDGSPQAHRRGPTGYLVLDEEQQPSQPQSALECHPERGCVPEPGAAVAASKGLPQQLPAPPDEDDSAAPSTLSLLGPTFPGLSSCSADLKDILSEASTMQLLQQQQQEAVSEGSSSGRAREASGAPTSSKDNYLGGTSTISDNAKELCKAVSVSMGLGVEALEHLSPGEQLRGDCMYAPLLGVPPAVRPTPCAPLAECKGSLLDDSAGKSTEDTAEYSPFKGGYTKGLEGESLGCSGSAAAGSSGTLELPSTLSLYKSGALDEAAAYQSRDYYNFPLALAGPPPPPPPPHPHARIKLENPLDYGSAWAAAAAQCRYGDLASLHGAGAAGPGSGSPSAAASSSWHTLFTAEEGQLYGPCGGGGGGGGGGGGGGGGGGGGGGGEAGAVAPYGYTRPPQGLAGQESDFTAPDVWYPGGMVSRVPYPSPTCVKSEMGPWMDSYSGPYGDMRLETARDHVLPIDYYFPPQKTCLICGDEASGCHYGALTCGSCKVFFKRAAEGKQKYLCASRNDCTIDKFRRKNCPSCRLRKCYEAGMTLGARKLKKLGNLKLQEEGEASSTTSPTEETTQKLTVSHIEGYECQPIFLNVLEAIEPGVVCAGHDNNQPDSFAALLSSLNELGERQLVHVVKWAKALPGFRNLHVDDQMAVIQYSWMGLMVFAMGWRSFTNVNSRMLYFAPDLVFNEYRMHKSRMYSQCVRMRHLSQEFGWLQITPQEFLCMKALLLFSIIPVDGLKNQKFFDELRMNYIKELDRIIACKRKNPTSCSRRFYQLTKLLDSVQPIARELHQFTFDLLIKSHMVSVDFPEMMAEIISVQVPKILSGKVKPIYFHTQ
How it was run: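 In this cell-based reporter screen, compounds were tested in concentration series against R1881-activated HEK293 cells expressing beta-lactamase under UAS control; after 16 h at 37C, FRET substrate was added and fluorescence read 2 h later.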

[17] = target: Androgen receptor (Homo sapiens) (UniProt P10275); experiment: qHTS assay to identify small molecule agonists of the androgen receptor (AR) signaling pathway using the MDA cell line (AID 743040; further: nearly all actives have a fitted effect of over 20% in size)
How it was run: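 Stable MMTV-luciferase reporter in MDA-kb2 cells; note the promoter carries GR as well as AR response elements. 16 h compound treatment, 37C, 0% CO2; ONE-Glo luminescence endpoint.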

[18] = qHTS assay for identifying genotoxic compounds that show differential cytotoxicity against isogenic chicken DT40 cell lines with known DNA damage response pathways - Rad54/Ku70 mutant cell line (AID 743015); further: nearly all actives have a fitted effect of over 60% in size
[19] = target: Androgen receptor (Homo sapiens) (UniProt P10275); experiment: qHTS assay to identify small molecule antagonists of the androgen receptor (AR) signaling pathway using the MDA cell line (AID 743042; further: nearly all actives have a fitted effect of over 55% in size)
How it was run: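 Antagonist mode: compounds plus R1881 agonist added to MDA-kb2 AR-luc cells, incubated 16 h at 37C. Luciferase reporter luminescence quantified, with multiplexed CellTiter-Fluor readout for cell viability.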
On the % scale 0 is the no-effect control and ±100 the full control effect.

O=Cc1c(Cl)cccc1Cl
inactive: outcome [1] | Potency [2] | outcome [3] | outcome [4] | Potency [5] | outcome [6] | Potency [7] | Potency [8] | Potency [9] | Potency [10] | Potency [11] | Potency [12] | Potency [13] | Potency [14] | Potency [15]

COc1ccc(CCC(=O)c2c(O)cc(O[C@@H]3O[C@H](CO)[C@@H](O)[C@H](O)[C@H]3O[C@@H]3O[C@@H](C)[C@H](O)[C@@H](O)[C@H]3O)cc2O)cc1O
inactive: outcome [1] | Potency [2] | outcome [3] | outcome [4] | Potency [5] | outcome [6] | Potency [7] | Potency [8] | Potency [10] | Potency [11] | Potency [12] | Potency [13] | Potency [16] | Potency [17] | Potency [14] | Potency [15]

C=CCCCCCCCCCCCCCCCC
inactive: fluorescence, % of fluorescein [1] 0.013% [at 3.72 µM] | fluorescence, % of fluorescent control [2] -0.189% [at 3.72 µM] | fluorescence, % of fluorescent control [3] -0.0981% [at 3.72 µM] | fluorescence, % of Rose Bengal [4] 0.0296% [at 3.72 µM] | fluorescence, % of fluorescent control [5] -0.0068% [at 3.72 µM] | fluorescence, % of fluorescein control [6] -0.0312% [at 3.72 µM] | fluorescence, % of fluorescent control [7] 0.0871% [at 3.72 µM] | viability change, negative = cytotoxic [10] -0.145% [at 7.04 µM] | activity change, negative = cytotoxicity [11] -12.1% [at 8.52 µM] | activity, negative = cytotoxicity [12] 2.07% [at 8.53 µM] | activity change, negative = cytotoxicity [18] -0.283% [at 8.55 µM] | activity change, negative = cytotoxicity [13] 0.86% [at 7.04 µM] | viability change, negative = cytotoxic [14] -4.7% [at 8.47 µM] | activity change, negative = cytotoxic [15] -9.44% [at 8.44 µM]

CCCCC(=O)O[C@]1(C(=O)CO)CC[C@H]2[C@@H]3CCC4=CC(=O)CC[C@]4(C)[C@H]3[C@@H](O)C[C@@]21C
active: Potency [8] 0.0425 µM [inconclusive]
inactive: outcome [1] | Potency [2] | outcome [3] | outcome [4] | Potency [5] | outcome [6] | Potency [7] | Potency [10] | Potency [12] | Potency [13] | Potency [14] | Potency [15]

O=C(C(=O)c1ccccc1)c1ccccc1
inactive: outcome [1] | Potency [2] | outcome [3] | outcome [4] | Potency [5] | Potency [7] | Potency [8] | Potency [9] | Potency [10] | Potency [12] | Potency [13] | Potency [15]

N#C/C(=C1\SCC(c2ccccc2Cl)S1)n1ccnc1 (stereo not drawn)
active: Potency [12] 26.6 µM
inactive: outcome [1] | Potency [2] | outcome [3] | outcome [4] | Potency [5] | outcome [6] | Potency [7] | Potency [8] | Potency [10] | Potency [13] | Potency [16] | Potency [14] | Potency [19]

C[N+](C)(C)CCOC(N)=O
inactive: outcome [1] | Potency [2] | outcome [3] | outcome [4] | Potency [5] | outcome [6] | Potency [7] | Potency [10] | Potency [11] | Potency [12] | Potency [18] | Potency [13] | Potency [14] | Potency [15]

CCCOC(=O)c1ccc(C(=O)OCCC)nc1
inactive: outcome [1] | Potency [2] | outcome [3] | outcome [4] | Potency [5] | outcome [6] | Potency [7] | Potency [8] | Potency [9] | Potency [10] | Potency [11] | Potency [12] | Potency [18] | Potency [13] | Potency [14] | Potency [15]

CC(C)CCCCCOC(=O)CCCCC(=O)OCCCCCC(C)C
active: Potency [11] 61.1 µM | Potency [12] 61.1 µM
inactive: outcome [1] | Potency [2] | outcome [3] | outcome [4] | Potency [5] | outcome [6] | Potency [7] | Potency [8] | Potency [9] | Potency [10] | Potency [13] | Potency [14] | Potency [15]

Cc1ccnc2ccccc12
inactive: outcome [1] | Potency [2] | outcome [3] | outcome [4] | Potency [5] | outcome [6] | Potency [7] | Potency [8] | Potency [9] | Potency [10] | Potency [11] | Potency [18] | Potency [13] | Potency [14] | Potency [15]

CCOC(=O)/C=C/C(=O)O
inactive: outcome [1] | Potency [2] | outcome [3] | outcome [4] | Potency [5] | outcome [6] | Potency [7] | Potency [10] | Potency [11] | Potency [13] | Potency [16] | Potency [14] | Potency [19] | Potency [15]
